Screen size: about 62,000 compounds; about 80 (0.1%) were called active. The rule behind the calls is not given here. The list is a sample of the results. Potency and affinity values are given separately.
Molecular target: Ephrin type-A receptor 4 (Mus musculus) (UniProt Q03137)
Test: inhibitors of EphA4 binding to KYL peptide, primary screen, biochemical, colorimetric, mouse EphA4 (AID 689)
Conditions: EphA4-AP binding to KYL peptide, pNPP A405, at 10 µM, hits give high values

Ephrin type-A receptor 4 (Mus musculus), sequence (Q03137 whole entry, looked up): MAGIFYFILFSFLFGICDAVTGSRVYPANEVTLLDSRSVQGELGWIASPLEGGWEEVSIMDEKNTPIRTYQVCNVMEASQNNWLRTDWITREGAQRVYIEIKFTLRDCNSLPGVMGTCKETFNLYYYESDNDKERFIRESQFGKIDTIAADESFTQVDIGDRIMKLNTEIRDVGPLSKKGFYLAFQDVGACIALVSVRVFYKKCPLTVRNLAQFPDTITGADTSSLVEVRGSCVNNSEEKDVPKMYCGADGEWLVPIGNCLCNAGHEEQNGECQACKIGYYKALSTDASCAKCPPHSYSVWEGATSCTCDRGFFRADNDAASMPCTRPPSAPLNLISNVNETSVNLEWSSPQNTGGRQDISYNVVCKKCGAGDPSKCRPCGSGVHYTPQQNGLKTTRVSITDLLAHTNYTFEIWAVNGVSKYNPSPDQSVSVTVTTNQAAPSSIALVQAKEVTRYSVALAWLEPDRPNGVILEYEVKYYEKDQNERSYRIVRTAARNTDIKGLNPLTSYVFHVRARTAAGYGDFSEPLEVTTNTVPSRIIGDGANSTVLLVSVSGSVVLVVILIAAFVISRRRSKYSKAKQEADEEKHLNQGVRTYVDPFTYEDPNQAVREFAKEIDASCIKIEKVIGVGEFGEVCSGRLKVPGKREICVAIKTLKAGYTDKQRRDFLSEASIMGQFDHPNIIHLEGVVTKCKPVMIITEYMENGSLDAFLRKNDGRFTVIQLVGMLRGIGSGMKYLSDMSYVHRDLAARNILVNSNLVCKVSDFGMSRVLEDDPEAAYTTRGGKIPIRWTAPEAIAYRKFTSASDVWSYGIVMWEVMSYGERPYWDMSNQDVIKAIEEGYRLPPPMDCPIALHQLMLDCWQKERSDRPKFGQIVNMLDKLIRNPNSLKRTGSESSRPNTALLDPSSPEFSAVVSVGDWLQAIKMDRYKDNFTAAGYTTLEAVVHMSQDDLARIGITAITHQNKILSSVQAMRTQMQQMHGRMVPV

inhibition, inactive:
CCCOc1nc2c(c(=O)n(C)c(=O)n2C)n1CCC -3.5%
CC(=O)c1c(C)n(-c2ccccc2)c2ccc(OCC(O)CN3CCOCC3)cc12 (stereo not drawn) -25.3%
Cn1c(=O)n(C)c2cc(S(=O)(=O)NCc3ccco3)ccc21 -8%
N#CC(c1ccc(O)cc1)N1CCCCC1 (stereo not drawn) 0.9%
Cc1ccc(NC(=O)N2CCC(C(=O)NCC(C)C)CC2)cc1 -0.8%
CC(C)OCCCNC(=O)C1CCC(=O)N1C(C)C (stereo not drawn) -3.7%
CCc1ccc(S(=O)(=O)Nc2cc(Br)c(O)c3ccccc23)cc1 2.2% [this sample at 5 µg/mL]
COc1ccc(S(=O)(=O)Nc2ccc(NS(=O)(=O)c3ccc(OC)cc3)c3ccccc23)cc1 -1.5% [this sample at 5 µg/mL]
Cc1ccc(S(=O)(=O)Oc2cccc(N3C(=O)C4CC=CCC4C3=O)c2)cc1 (stereo not drawn) -10.4%
CCN(CC(=O)Nc1ccc2c(c1)OCCO2)c1ccc(S(=O)(=O)N2CCOCC2)cn1 -6.5%
O=C(Cc1cccs1)N1CCN(c2cccc(Cl)c2)CC1 11.4% [this sample at 5 µg/mL]
COc1ccc(C2CC(=O)N3CN(c4ccccc4F)CSC3=C2C#N)cc1OC (stereo not drawn) -4.9%
COc1cccc(C2CC(=O)N3CN(c4ccccc4F)CSC3=C2C#N)c1 (stereo not drawn) 12.3%
CCOC(=O)c1c(NC(=S)Nc2ccccc2)sc2c1CCCCC2 1.6%
CCOC(=O)c1c(NC(=S)Nc2ccccc2)sc2c1CCN(CC)C2 0.4%
Cc1ccc2[nH]c(=O)c(CN(CCCN3CCOCC3)C(=O)NC3CCCCC3)cc2c1 -12%
COc1ccccc1Cc1noc(C(C)(C)NC(=O)c2ccccc2)n1 9%
CN(C)CCCNC(=O)CC(c1ccc(F)cc1)c1ccco1 (stereo not drawn) -15.3%
CCOC(=O)C1=C(c2ccccc2)N=c2s/c(=C\c3ccc(O)c(OC)c3)c(=O)n2C1c1ccc(OC)cc1 (stereo not drawn) 7.7% [this sample at 5 µg/mL]
CCOC(=O)C1=C(c2ccccc2)N=c2s/c(=C\c3ccc(O)cc3)c(=O)n2C1c1cccs1 (stereo not drawn) 23.9%
O=C(O)CCC(=O)NCCn1c(-c2ccccc2)csc1=Nc1ccccc1 -2.4%
O=C1/C(=C\c2cccnc2)SC(=S)N1C1CCS(=O)(=O)C1 (stereo not drawn) 1.1%
CCOc1ccc(-c2nn(-c3ccccc3)cc2/C=C2\SC(=S)N(CCOC)C2=O)cc1 24.2% [this sample at 5 µg/mL]

Reference: PubChem BioAssay AID689 (Sanford-Burnham Center for Chemical Genomics, 2007)
